Compound activity: PubChem BioAssay, National Center for Advancing Translational Sciences (NCATS)
Cycloheximide cs: Cycloheximide Counterscreen for Small Molecule Inhibitors of Shiga Toxin; cell reporter, cycloheximide protein synthesis inhibition counterscreen; max response, %; hit rate 12% among 300,000; in the data active means max response mostly above about 13%, no sharp cut-off; inactive means mostly below about 14%; further: read at 38.3 µM for the half of the compounds with a filed dose; 0% is about no effect
SARS PLpro yeast: qHTS of Yeast-based Assay for SARS-CoV PLP; S. cerevisiae expressing SARS-CoV PLpro, growth rescue; Potency, µM (top dose mostly 32.9 µM), for the others: at the highest dose activity, positive = growth rescue, usual class: activators; hit rate 0.19% among 330,000; AID 485353, 2010; further: potency means the concentration at half of the fitted maximal effect; 0% is about no effect; nearly all actives have a fitted effect of over 55% in size
Pf growth 96h: Primary qHTS for delayed death inhibitors of the malarial parasite plastid, 96 hour incubation; Potency, µM (series often up to 28.7 µM), for the others: at the top dose activity change, negative = inhibition, actives largely listed as inhibitors; AID 504834, 2011; hit rate 6.9% among 320,000; P. falciparum luciferase reporter growth, 96 h; active means well fitted inhibition curve with a large enough effect; inconclusive means small, poorly fitted or top-dose-only effect, or another doubt; inactive means no such curve, though single readings can be large or run the other way; further: potency means the concentration at half of the fitted maximal effect; on the % scale 0 is the no-effect control and ±100 the full control effect
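96 h incubation, 37 C, 5% CO2, of luciferase-reporter P. falciparum-infected RBCs (2% hematocrit, 0.05% parasitemia final) with test compounds; endpoint luminescence.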
NS1 function inh: qHTS Assay for Inhibitors of Influenza NS1 Protein Function. hit rate 0.4% among 270,000. AID 2326, 2010. Potency, µM (titrated, usually from 46.1 µM), for inactives: at the highest dose activity, positive = more growth; further: potency means the concentration at half of the fitted maximal effect; actives are rising curves; nearly all actives have a fitted effect of over 50% in size
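Compounds were scored for reversing the slow growth caused by influenza A NS1 in S. cerevisiae, measured by optical density at 600 nm. Assay medium contained 2% galactose at pH 6.0; NS1-free yeast of the same strain were the positive control.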
Shiga inhibitor: A qHTS for Small Molecule Inhibitors of Shiga Toxin. inhibition, % at 38.7 µM. Vero cells, Shiga toxin protein synthesis inhibition reporter. hit rate 9.2% among 290,000. AID 2315, 2010; in the data active means inhibition mostly above about 28%, no sharp cut-off; inactive means mostly below about 43%; further: 0% is about no effect
Pf growth 48h: Primary qHTS for delayed death inhibitors of the malarial parasite plastid, 48 hour incubation | P. falciparum luciferase growth in erythrocytes, 48 h | Potency, µM (top dose mostly 28.7 µM), for the others: at the top dose activity change, negative = inhibition, usual class: inhibitors | hit rate 5.9% among 310,000 | AID 504832, 2011; active means well fitted inhibition curve with a large enough effect; inconclusive means small, poorly fitted or top-dose-only effect, or another doubt; inactive means no such curve, though single readings can be large or run the other way; further: potency means the concentration at half of the fitted maximal effect; on the % scale 0 is the no-effect control and ±100 the full control effect
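Luciferase-expressing P. falciparum in infected erythrocytes (2% hematocrit, 0.1% parasitemia final) in RPMI 1640/0.5% Albumax were exposed to compound for 48 hours at 37 C, 5% CO2; growth read as luminescence.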
* hit, by the source's call; ? = inconclusive; nt = no result given; [ ] = remark or other dose. Rows were chosen to be rich in hits. Some 21% of all compounds tested hit in one or more screens of this group. Unless noted, the call rests on the fitted dose curve.

SMILES | Cycloheximide cs | SARS PLpro yeast | Pf growth 96h | NS1 function inh | Shiga inhibitor | Pf growth 48h
Cc1cccc(CCNC(=O)C2CCCN(c3ncnc4c3nc3n4CCCCC3)C2)c1 (configuration not stated) | -3 | 3% | 12µM* | -13% | 10 | ?
COc1cccc(CC(=O)N[C@@H](CCSC)c2nc3ccccc3[nH]2)c1 | 2 | -3% | -2% | nt | -13 | ?
Cc1cc(NC(=O)c2c(F)cccc2F)n(-c2nc3ccccc3[nH]2)n1 | 3 | 5% | -94% | 1% | 19 | 7.4µM*
O=C(Nc1cccc(C(=O)Nc2ccc(F)cc2F)c1)c1ccccc1 | 11 | -3% | -15% | -2% | 11 | 24%
COc1ccc(CC(=O)NC2CCCCCC2)c(OC)c1 | 8.5* | 4% | 4% | 3% | 26 | -1%
CCOC(=O)c1ccc(CNC(=O)c2cc(COc3ccccc3SC)on2)o1 | 34* | nt | 29% | -5% | 74* | 14%
CCCOc1ccc(-c2cnc(N)s2)cc1 | 50* | -14% | 265% | -8% | 64* | 179%
COc1cc(/C=C2\C(=O)N(CCC#N)N=C2C)ccc1OCC(=O)Nc1ccccc1 | 63* | -16% | 11% | 15% | 66* | 19%
O=C(CNS(=O)(=O)c1cccc(F)c1)OCC(=O)N1CCCC1=O | nt | -1% | 8% | nt | nt | 23%
CCN1C(=O)c2cccc3c(NC(=O)c4ccc(S(=O)(=O)N(C)C)cc4)ccc1c23 | -1 | -8% | 10% | -4% | 8 | 12µM*
COc1ccccc1CCNC(=O)C(=O)NCC1OCCN1S(=O)(=O)c1ccc(C)cc1 (configuration not stated) | 1 | -5% | -8% | -11% | 14 | ?
COc1ccc(-n2ncc3c(NCc4cccs4)ncnc32)cc1 | 38* | -4% | nt | -8% | 145* | 99%
C=CCn1c(=NC(=O)c2ccco2)sc2cc(C(=O)OC)ccc21 | 13 | -2% | 6% | 11% | -7 | 2%
O=C(NC(Cc1c[nH]c2ccccc12)C(=O)O)/C(=C/c1ccc2c(c1)OCO2)NC(=O)c1ccccc1 (configuration not stated) | -4 | 1% | 49% | nt | -6 | -10%
CCOC(=O)C1=C(C)N=C2SCCC(=O)N2C1c1cccs1 (configuration not stated) | -6 | -5% | -6% | -11% | 15 | 7%
COc1ccc(NS(=O)(=O)c2ccc3nc(COc4ccc(C#N)cc4)[nH]c3c2)cc1 | 2 | 2% | ? | 19% | -1 | -16%
N/C(=N\c1nc2ccccc2o1)NC(=O)c1ccccc1 | 46* | -10% | 62% | -10% | 49* | nt
Cc1cc(=O)[nH]c(NN=C2CCC(C(C)(C)C)CC2)n1 (configuration not stated) | 17 | 0% | ? | 3% | 25 | ?
CCOC(=O)C1CCCN(c2ccc(NC(=O)c3snc4c(=O)[nH]cnc34)cc2)C1 (configuration not stated) | 4 | -2% | nt | 6% | 30 | ?
COc1ccc(Nc2nc(N)c([N+](=O)[O-])c(N3CCCC3)n2)cc1 | 17* | -2% | 13µM* | -7% | -9 | ?
CCOC(=O)c1cc2c(=O)n3ccccc3nc2n(Cc2ccco2)c1=NC(=O)c1ccc(OC)cc1 | 3 | 0% | 31% | nt | 27 | 9.3µM*
COc1ccc(OCC(O)CNCCOc2ccccc2OC)c(C(C)(C)C)c1 (configuration not stated) | -4 | 2% | 3.7µM* | 4% | -7 | 4.7µM*
CCOC(=O)N1CCN(c2ncnc3c2cnn3-c2ccc(Cl)cc2)CC1 | 20* | 6% | nt | 2% | -19 | 44%
Cc1cccc(OCc2nnc(SCC(=O)c3cccs3)n2C)c1C | 21* | 8% | 8.3µM* | -64% | 39 | -23%
CCOC(=O)C(=O)Nc1ccc(OCc2ccccc2)cc1 | 3 | -2% | 19% | -6% | -4 | 18%
SMILES | Cycloheximide cs | SARS PLpro yeast | Pf growth 96h | NS1 function inh | Shiga inhibitor | Pf growth 48h
O=S(=O)(Nc1ccc(S(=O)(=O)N2CCCCCC2)cc1)c1cccs1 | -5 | 11% | ? | 0% | -4 | nt
CC(=O)N1CCc2cc(S(=O)(=O)NC(CC(C)C)C(=O)Nc3cc(C(=O)O)ccc3C)ccc21 (configuration not stated) | -2 | ? | 0.29µM* | 2% | -4 | 2%
Clc1ccccc1CNc1nc2ccccc2n2cnnc12 | -2 | -2% | -1% | -5% | 10 | -3%
N=c1c(C(=O)NCCc2ccccc2)cc2c(=O)n3ccccc3nc2n1Cc1ccco1 | -5 | -2% | 56% | -12% | 33 | 2.3µM*
CN1CCC(N(C)C(=O)c2cccc(S(=O)(=O)N3CCc4ccccc43)c2)CC1 | nt | -13% | nt | nt | nt | nt
O=C(NNc1nc(-c2ccccc2)cs1)c1ccc(F)cc1 | 14 | 4% | 9.3µM* | nt | 41 | 12µM*
O=C(CSc1ccccc1)NCCc1ccccc1 | 37* | 2% | ? | 5% | 44* | 33%
CNC(=S)N1N=C(c2ccc(OC)cc2)CC1c1ccccc1Cl (configuration not stated) | 7 | -3% | ? | -9% | 18 | ?
Cc1cc(C(=O)Nc2ccccc2C)n(-c2ccccc2)n1 | -2 | 0% | 10% | 2% | -6 | 6%[0.00184 µM]
CC1CCCCN1C(=O)c1cc2nc(-c3ccccc3)cc(-c3ccccc3)n2n1 (configuration not stated) | -1 | -38% | ? | -14% | -1 | 8.3µM*
CCN(CC)CCN1C(=O)C(=O)/C(=C(/O)c2ccc(S(=O)(=O)N3CCOCC3)cc2)C1c1ccc(C(C)(C)C)cc1 (configuration not stated) | 1 | 0% | 12% | 5% | 11 | -15%
Cc1nn(Cc2c(F)c(F)c(F)c(F)c2F)c(C)c1NC(=O)c1ccc(COc2ccc(Cl)cc2Cl)o1 | -2 | -34% | ? | 24% | 4 | -9%
CC(C)CCNC(=O)C(=O)NC1CCCC1 | 11* | -37% | 18% | -2% | 37* | 88%
O=C(NCCNc1ccc([N+](=O)[O-])cc1C(F)(F)F)c1ccccc1 | 5 | 13% | 13µM* | -43% | -14 | ?
OCCN1CCN(CC(O)COc2ccc(Cl)cc2)CC1 (configuration not stated) | -1 | 0% | 9% | 1% | -29 | 5%
Cc1ccc(N/C=C/C(=O)c2ccco2)c(O)c1 | 60* | -6% | 91% | 3% | 70* | 111%
O=C(Nc1ccc(Cc2ccncc2)cc1)c1cccs1 | 33* | -2% | 16% | nt | 69* | 72%
Cc1cccc(-n2ncc3c(N)ncnc32)c1 | 52* | -9% | -3% | -12% | 93 | 3%
COc1ccc(/C=C/C(=O)O)cc1S(=O)(=O)Nc1ccc2c(c1)OCO2 | -3 | 0% | -1% | 5% | -8 | 4%
COCCn1cnnc1SCC(=O)Nc1cccc(S(=O)(=O)N(C)c2ccccc2)c1 | 5 | 0% | ? | -1% | 1 | ?
CC1OC(Oc2c(-c3cc(O)c(O)c(O)c3)oc3cc(O)cc(O)c3c2=O)C(O)C(O)C1O (configuration not stated) | 1 | 0% | -102% | 1% | -7 | 9.3µM*
Cc1ccc(N2C(=O)C3CCCN3C2=S)cc1Cl (configuration not stated) | 1 | -1% | 28% | -6% | 9 | -22%
CCOC(=O)c1ccc(Nc2nc(C)nc3c2nnn3Cc2ccccc2)cc1 | -4 | 2% | ? | 23% | -7 | ?
COc1cccc(CC(NC(C)=O)C(=O)NC2CCN(C(=O)C3CCCCC3)CC2)c1OC (configuration not stated) | -6 | 9% | 6% | 8% | 2 | ?
Cc1cc(NC(=O)c2ccc(C)s2)n(-c2nc3ccccc3[nH]2)n1 | 11 | 4% | ? | 21% | 33* | -108%
